Rows were chosen to be rich in hits. Some 6% of all compounds tested hit in one or more screens of this group.
D1 potentiator: enhances dopamine response at the human D1 receptor; potentiation, % at 10 µM; HEK293 TREx D1 cells, calcium flux, dopamine EC20 potentiation; P21728; 360,000 compounds, 0.036% hits; in the data active means potentiation above about 30%
D3 antag: antagonists of human D3 dopamine receptor | P35462 | D3R cells, DiscoveRx beta-arrestin luminescence, antagonist mode; hits give low values | max response, negative = inhibition, % | 360,000 compounds, 2.5% hits | AID 652054; in the data active means max response below about -50%; inconclusive means no clear call, values can overlap the other calls
Target sequence (P35462 whole entry, looked up): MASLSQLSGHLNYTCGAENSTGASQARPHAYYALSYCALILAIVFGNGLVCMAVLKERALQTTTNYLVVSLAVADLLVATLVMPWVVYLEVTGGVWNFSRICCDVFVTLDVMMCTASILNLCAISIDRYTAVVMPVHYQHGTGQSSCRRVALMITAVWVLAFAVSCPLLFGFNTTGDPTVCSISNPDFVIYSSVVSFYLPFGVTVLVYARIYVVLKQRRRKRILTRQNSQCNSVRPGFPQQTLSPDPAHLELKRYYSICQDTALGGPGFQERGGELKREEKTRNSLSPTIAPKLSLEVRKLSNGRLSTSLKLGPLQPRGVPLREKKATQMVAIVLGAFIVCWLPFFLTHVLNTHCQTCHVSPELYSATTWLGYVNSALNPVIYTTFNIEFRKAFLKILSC
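Cells plated overnight at 1500 cells/well, then exposed to library compounds with dopamine controls for 90 minutes at 37 degrees C. DiscoveRx reagent added for 30–60 minutes at room temperature; luminescence read, quantitative HTS format.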
D3 ag: activates the human D3 dopamine receptor | P35462 | 410,000 compounds, 0.58% hits | D3R DiscoveRx beta-arrestin cells, luminescence, 90 min | max activation, %; in the data active means max activation above about 30%
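Agonist mode: compounds and dopamine controls were applied to plated cells for 90 min at 37 degrees C after an overnight attachment at 1500 cells/well. Luminescent read-out followed 30 - 60 minutes at room temperature with DiscoveRx detection reagent.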
D1 antagonist: antagonists of human D1 dopamine receptor; HEK293 TREx D1 cells, calcium flux, dopamine EC80; hits give low values; activity change, negative = inhibition, % at 10 µM; 360,000 compounds, 3.2% hits; in the data active means activity change below about -30%
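Inducible Hek293 Trex D1 cells (tetracycline, overnight, 30 C). Calcium dye 30–90 min RT. Antagonist mode: EC80 dopamine added after 180 s compound read.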
D1 ag: activates the human D1 dopamine receptor; HEK293 T-REx D1 cells, calcium flux, agonist mode; activation, % at 2 µM; 360,000 compounds, 1% hits; in the data active means activation above about 30%
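Tetracycline-induced HEK293 TREx D1 cells, force-coupled to calcium signalling, were dye-loaded with a no-wash calcium kit. Compound was pin-added after a 10 s baseline. Fluorescence was read kinetically at 1 cycle/s for 180 s, with calcium rises flagged as agonism.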
Each line names hits and unclear results; the compound was inactive in the other large screens; ! = not active in a repeat.

O=C(c1cccc(Cl)c1)N(Cc1cccc(F)c1)C1CCS(=O)(=O)C1 (stereo not drawn)	none (no result: D3 antag)
C/C(=N\NC(=O)c1nnn(-c2nonc2N)c1CN(C)c1ccccc1)c1cccc(O)c1	D1 antagonist -39
CCOC(=O)c1cc(-c2ccc(C)cc2)nn1Cc1ccccc1	none (no result: D3 antag)
CCC1CCC(C(=O)NC(C(=O)Nc2cccc(OC)c2)C(C)C)CC1 (stereo not drawn)	D1 antagonist -32 (no result: D3 antag)
COc1ccc(/C=C/C(=O)NC(=S)NNC(=O)Cc2cccs2)cc1OC	D3 antag -71.6
CCc1ccc(S(=O)(=O)c2nnn3c2nc(NCc2cccc(OC)c2)c2cc(Cl)ccc23)cc1	none (no result: D3 antag)
Cc1ccccc1CNC(=O)C1CCN(S(=O)(=O)Cc2ccccc2)CC1	none (no result: D3 antag)
CC1CCCC(NC(=O)CSc2ccc(F)cc2)C1C (stereo not drawn)	none
Cc1ccc(S(=O)(=O)NC(C)C(=O)OCC(=O)N(C)c2ccccc2)cc1 (stereo not drawn)	D1 antagonist -31
Cc1ccc(C)c(-n2c(-c3ccc(Br)cc3)csc2=NC(=O)c2ccccc2F)c1	D1 antagonist -42.0
Nc1nonc1-n1nnc(C(=O)N/N=C/c2cccs2)c1-c1ccc2c(c1)OCO2	D1 ag 102
CCOC(=O)c1cc(-c2ccccc2)n(-c2cccc(C(=O)Nc3cccc(SC)c3)c2)c1C	none (no result: D3 antag)
CCCC(=O)N(c1ccc2oc(C)c(C(C)=O)c2c1)S(=O)(=O)c1ccc(C)cc1	none (no result: D3 antag)
COC(=O)c1ccc(CSCc2ccc(C#N)cc2)cc1	D1 antagonist -35.1 (no result: D3 antag, D3 ag)
COc1cc(C(CCN2CCCCC2)c2c(OC)cc(OC)c3c(-c4ccccc4)cc(=O)oc23)cc(OC)c1OC (stereo not drawn)	none
O=C(CCNC(=O)c1ccc([N+](=O)[O-])cc1)Nc1ccc(F)cc1	D1 antagonist -39
CSc1ccc(CN2CCN(C(C)C)C(CCO)C2)cc1 (stereo not drawn)	D1 antagonist -35.3
Cc1cccc(NC(=O)c2ccc(CN3CCc4ccccc4C3)cc2)c1C	D3 antag -78.3 (no result: D1 antagonist)
Cc1ccc(S(=O)(=O)N/N=C/c2c[nH]c3ccccc23)cc1	D1 antagonist -49.0
O=C(N/N=C/c1ccc(OCc2ccccc2)cc1)c1ccncc1	none
S=C(Nc1ccc(Cl)cc1)NC1CC2CCCC(C1)N2C1CCCC1 (stereo not drawn)	none (no result: D1 potentiator, D1 antagonist, D1 ag)
COc1ccc(C2=C(C#N)C(=O)OC2)cc1	D3 antag -56 (no result: D1 potentiator, D1 antagonist, D1 ag)
CCCCCCCC/C=C\CCCCCCCC(=O)NCCc1ccc(O)c(O)c1	D3 ag 211.1
O=C(NCCCN1CCN(c2cccc(Cl)c2)CC1)c1sc2ncccc2c1-n1cccc1	D1 antagonist -35 (no result: D3 antag)
Cc1ccc2c(c1)nnn2C1CCN(CC(=O)Nc2ccc(F)cc2)CC1	D3 antag inconclusive
CCOC(=O)c1ccc(Oc2nc(NC)nc(SC)n2)cc1	D1 antagonist -34
O=C(CN1CCOCC1)Nc1cc(C(F)(F)F)ccc1Cl	none
CC(C)(C)c1ccc(S(=O)(=O)N2CCC(N3CCCCC3)CC2)cc1	none
O=C(Nc1ccc(S(=O)(=O)NCc2ccccc2)cc1)c1ccccc1[N+](=O)[O-]	D1 antagonist -72
CCN(Cc1ccccc1)C1CCN(Cc2ccccc2)CC1	none
Cc1ccc(CSc2nc3cccnc3n2Cc2ccc(C(=O)NCCc3cccs3)cc2)cc1	none (no result: D3 antag)
CC1(C)Cc2nc3sc4c(=O)n(Cc5ccccc5)cnc4c3cc2CS1	D3 antag -65.5
COc1ccccc1CNC(=O)CCCCn1c(=O)c2ccccc2n(CC(=O)Nc2cccc(Cl)c2)c1=O	none (no result: D3 antag)
CSc1cccc(NC(=O)C2CCN(S(=O)(=O)c3ccc4c(c3)CCCN4C(=O)C3CCC3)CC2)c1	D1 antagonist -48 (no result: D3 antag)
CCn1nc([N+](=O)[O-])c(C(C#N)c2nc3cc(C(F)(F)F)ccc3s2)c(Cl)c1=O (stereo not drawn)	D1 antagonist -38
COc1cccc(C(=O)CN2C3=NCCCN3c3ccccc32)c1	D3 antag -62
OC(CNC1CCCc2ccccc21)COc1c(Cl)cccc1Cl (stereo not drawn)	D3 antag -78
COc1ccc(Cl)cc1C(=O)NCC(c1ccco1)N1CCCC1 (stereo not drawn)	D3 antag -81
O=C(Nc1ccc(Cl)c(Cl)c1)C1CCN(C(=O)c2ccco2)CC1	D3 antag -81, D1 ag 41
COc1cccc(N2CCN(C(=O)c3cnc4c(-c5ccc(F)cc5)c(C)nn4c3C)CC2)c1	none (no result: D3 antag)
CC1(C(=O)NCc2ccc(Cl)c(Cl)c2)Oc2cccnc2NC1=O (stereo not drawn)	D1 ag 32
O=C(Nc1cccc(Cl)c1)NC1CC2CCC(C1)N2Cc1ccco1 (stereo not drawn)	D3 antag -67, D1 antagonist -41
CCOC(=O)c1[nH]c2ccccc2c1NC(=O)c1cc(OC)cc(OC)c1	none (no result: D3 antag)
Cc1cc(C)c2c(=O)c3c(oc2c1)C(=O)N(CCCOC(C)C)C3c1ccccc1F (stereo not drawn)	none (no result: D3 antag)
S=c1sc2ccccc2n1CCc1ccncc1	D1 antagonist -39.2
COc1cccc(-c2nc(SCC(=O)Nc3ccc4c(c3)OCCO4)c(-c3ccc(C)cc3)[nH]2)c1	none (no result: D3 antag)
COCCNC(=O)Cn1cc(/C=C(\C#N)C(=O)NC2CCCC2)c2ccccc21	D1 potentiator 33, D3 antag -60
COc1ccc(NC(=O)CO/N=C2\CCCc3nonc32)cc1	D3 antag inconclusive
COc1ccc(OCC(=O)N(Cc2sccc2C)C2CCS(=O)(=O)C2)cc1 (stereo not drawn)	D1 antagonist -73!
O=C(NC(=O)N1CCN(c2cccc(Cl)c2)CC1)c1ccc(Cl)cc1	D3 antag inconclusive, D1 antagonist -37
CC(=O)c1ccc(S(=O)(=O)N2CCN(C(=O)CSc3ccc(C)c(C)c3)CC2)cc1	D1 antagonist -34.0
CCn1nc(C)c2c(-c3ccccc3)cc(=O)n(C(C)C(=O)NCCc3ccccc3)c21 (stereo not drawn)	none (no result: D3 antag)
COc1ccc(OC)c(S(=O)(=O)N2CCC(c3ccncc3)CC2)c1	none (no result: D3 antag)
CCN(CC)S(=O)(=O)c1cc(NC(=O)CN2CCN(c3ccccn3)CC2)ccc1C	D3 ag 91
CCOC(=O)Cc1c(C)nc2c(-c3ccc(OC)c(OC)c3)c(C)nn2c1C	none (no result: D3 antag)
CCN(C(=O)c1cc2c(=O)oc3ccccc3c2s1)c1ccccc1F	none (no result: D3 antag)
CCc1ccc(NC(=O)c2sc3nc(C)nc(N4CCN(c5ccccn5)CC4)c3c2C)cc1	D1 antagonist -84.1
O=C(N/C(=C/c1cccnc1)C(=O)N1CCCCCC1)c1cccc(Br)c1	D1 antagonist -39.0
CCCN(Cc1cccs1)C(=O)Nc1cc(Cl)ccc1C	none (no result: D3 antag)
O=C(CSc1nn(-c2ccccc2)c(=S)s1)NC1CCS(=O)(=O)C1 (stereo not drawn)	none
CCN(CC)C(=O)c1cc(S(=O)(=O)N2CCCCC2)c[nH]1	D1 antagonist -36
COc1ccc(CCNC(=O)c2cc(-c3ccc(C)cc3O)n[nH]2)cc1OC	none
CC1CCC(N2CC(=O)N(C3CCCCC3)C(c3ccc(Cl)cc3)C2=O)CC1 (stereo not drawn)	none (no result: D3 antag)
CCn1cc(C(=O)NCCCOC)c(=O)c2cc(S(=O)(=O)N3CCc4ccccc4C3)ccc21	none (no result: D3 antag)
Cc1cccc(NC(=O)CSc2nc3ccc(NC(=O)COc4ccc(Cl)cc4)cc3s2)c1	D1 antagonist -32.0 (no result: D3 antag)
COc1ccccc1Nc1ccncc1[N+](=O)[O-]	D1 antagonist -48.2
FC(F)(F)c1cc(CO[C@@H]2CCCN[C@@H]2c2ccccc2)cc(C(F)(F)F)c1	D1 ag 47
CC(=O)Nc1nc2n(n1)C(c1ccccc1)C=C(c1ccccc1)N2 (stereo not drawn)	none
COc1ccccc1-c1c(C)nn2c(-c3ccccc3)cc(-c3ccccc3)nc12	none (no result: D3 antag)
